Test results from the supplement of paper PMC6555819.

Experiments:
Assay in all cases: PBM binding z-score (relative to random genomic background probes); higher = stronger binding; sequences stand for … in GC…GCGATTGACAGCGTAGAATGAAGG
[1] = system: FXR:RXRa (NR concentration 270 nM, RXRa partner concentration 90 nM)
How it was run: (§1)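 Ligand-free nuclear receptor dimers were applied to custom Agilent 4×180K protein-binding microarrays whose double-stranded probes carried direct-repeat seeds, single-nucleotide variants, half-site ablations and random human genomic background sequences in 34-nt variable regions. Incubation lasted 1 h. Binding z-scores were computed against the random background probes from regression-normalized fluorescence.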

[2] = system: LXRa:RXRa (NR concentration 270 nM, RXRa partner concentration 90 nM)
How it was run: as §1

[3] = system: LXRa homodimer (NR concentration 270 nM)
How it was run: as §1

[4] = system: LXRb:RXRa (NR concentration 270 nM, RXRa partner concentration 90 nM)
How it was run: as §1

[5] = system: LXRb homodimer (NR concentration 270 nM)
How it was run: as §1

[6] = system: PPARa:RXRa (NR concentration 270 nM, RXRa partner concentration 90 nM)
How it was run: as §1

[7] = system: PPARg:RXRa (NR concentration 180 nM, RXRa partner concentration 90 nM)
How it was run: as §1

[8] = system: PPARg:RXRa 270nM:90nM, anti-RXR (NR concentration 270 nM, RXRa partner concentration 90 nM)
How it was run: as §1

[9] = system: PPARg:RXRa 30nM:10nM, anti-RXR (NR concentration 30 nM, RXRa partner concentration 10 nM)
How it was run: as §1

[10] = system: PPARg:RXRa 90nM:30nM, anti-RXR (NR concentration 90 nM, RXRa partner concentration 30 nM)
How it was run: as §1

[11] = system: PPARg:RXRa DBDmut IVT, anti-RXR (DBD mutation: RXRa K156A/R161A, NR concentration 270 nM, RXRa partner concentration 90 nM)
How it was run: as §1

[12] = system: PPARg:RXRa IVT, anti-PPARg (NR concentration 270 nM, RXRa partner concentration 90 nM)
How it was run: as §1

[13] = system: PPARg DBDmut IVT, anti-PPARg (DBD mutation: PPARg1 K132A/R137A, NR concentration 270 nM)
How it was run: as §1

[14] = system: PPARg homodimer (NR concentration 180 nM)
How it was run: as §1

[15] = system: PXR:RXRa (NR concentration 270 nM, RXRa partner concentration 90 nM)
How it was run: as §1

[16] = system: PXR homodimer (NR concentration 270 nM)
How it was run: as §1

[17] = system: RARa:RXR (NR concentration 270 nM, RXRa partner concentration 90 nM)
How it was run: as §1

[18] = system: RARa homodimer (NR concentration 270 nM)
How it was run: as §1

[19] = system: RARb:RXRa (NR concentration 270 nM, RXRa partner concentration 90 nM)
How it was run: as §1

| Sequence | PBM binding z-score [1] | PBM binding z-score [2] | PBM binding z-score [3] | PBM binding z-score [4] | PBM binding z-score [5] | PBM binding z-score [6] | PBM binding z-score [7] | PBM binding z-score [8] | PBM binding z-score [9] | PBM binding z-score [10] | PBM binding z-score [11] | PBM binding z-score [12] | PBM binding z-score [13] | PBM binding z-score [14] | PBM binding z-score [15] | PBM binding z-score [16] | PBM binding z-score [17] | PBM binding z-score [18] | PBM binding z-score [19] |
| --- | --- | --- | --- | --- | --- | --- | --- | --- | --- | --- | --- | --- | --- | --- | --- | --- | --- | --- | --- |
| CGAAATAGGTCACCAGGACAGTGAAGAGGTTGGA | 5.67 | 4.08 | 0.461 | 3.13 | 0.187 | 5.9 | 8.44 | 7.47 | 4.7 | 6.97 | 7.94 | 8.03 | 1.09 | 1.95 | 2.67 | 0.221 | 3.82 | 1.35 | 4.78 |
| CGTACTAGGTCACCAGGACAGTGAAGAGGTTGGA | 3.85 | 2.7 | 0.154 | 2.01 | -0.0806 | 4.67 | 7.91 | 6.32 | 3.8 | 5.83 | 7.9 | 8.08 | 4.96 | 3.11 | 1.53 | 0.369 | 2.86 | 0.557 | 4.19 |
| ATATGTAGGTTAGGGTCTTTCAGAAAGTAGGGAA | 1.38 | 0.75 | 0.422 | 1.37 | 1.11 | 3.21 | 4.93 | 3.87 | 1.72 | 3.03 | 6.29 | 6.62 | 2.64 | 2.25 | 0.93 | 1.06 | 1.2 | 1.44 | 0.945 |
| CGAACTAGGTCAGCAGGACAGTGAAGAGGTTGGA | 1.24 | 0.718 | -0.103 | 0.384 | -0.892 | 3.76 | 5.96 | 5.16 | 2.12 | 4.13 | 7.67 | 7.57 | 0.821 | 0.528 | 0.361 | -0.536 | 0.95 | -0.352 | 3.61 |
| CGAACTAGGTCACCAGGACAATGAAGAGGTTGGA | 3.54 | 2.55 | 0.00967 | 1.74 | 0.0583 | 5.41 | 8.69 | 6.83 | 4.53 | 6.43 | 7.84 | 9.01 | 1.88 | 1.94 | 1.49 | 0.22 | 2.43 | 0.0185 | 4.21 |
| CTAACTAGGTCAAAGGACAGTGAAAGGCGACGTA | 3.68 | 2.75 | 0.132 | 1.85 | -0.0221 | 5.86 | 10.8 | 9.18 | 9.63 | 10.2 | 8.56 | 8.84 | 1.86 | 1.28 | 1.19 | -0.0818 | 2.41 | 0.599 | 4.07 |
| CAAACTAGGTCACCAGGACAGTGAAGAGGTTGGA | 4.67 | 2.73 | 0.391 | 1.92 | 0.0732 | 5.18 | 9.26 | 7.14 | 5.2 | 7.09 | 8.41 | 8.88 | 1.44 | 2.71 | 1.87 | 0.166 | 2.97 | 0.827 | 4.28 |
| CGAACTAGGTGAAAGGACAGTGAAAGGCGACGTA | -0.276 | -0.418 | -0.4 | -0.115 | -0.863 | 4.46 | 8.84 | 7.7 | 6.77 | 8.31 | 7.36 | 7.28 | 1.83 | 1.93 | -0.398 | -0.114 | -0.0573 | -0.695 | 1.54 |
| ATATGTAGGTTAGGGTCATTTAGAAAGTAGGGAA | 4.85 | 3.93 | 1.62 | 4.59 | 1.67 | 5.67 | 7.69 | 6.54 | 4.42 | 6.23 | 6.56 | 6.66 | 2.64 | 3.47 | 4.23 | 1.89 | 4.82 | 1.85 | 3.33 |
| CCAACTAGGTCACCAGGACAGTGAAGAGGTTGGA | 4.24 | 2.6 | 0.434 | 1.91 | 0.121 | 4.66 | 8.3 | 6.53 | 3.83 | 6.09 | 7.98 | 8.26 | 1.95 | 2.72 | 1.52 | 0.124 | 2.69 | 1.44 | 4.36 |
| ATATGAAGGTTAGGGTCATTCAGAAAGTAGGGAA | 5.27 | 4.18 | 1.26 | 4.52 | 1.7 | 5.23 | 4 | 4.02 | 1.82 | 2.87 | 1.38 | 2.78 | 1.79 | 3.99 | 4.59 | 2.32 | 5.28 | 2.29 | 3.66 |
| CGAACTAGGTCACAAGGACAGTGAAGAGGTTGGA | 3.87 | 2.13 | 0.193 | 1.57 | -0.115 | 5.01 | 8.73 | 7.01 | 4.93 | 6.82 | 8.39 | 9.03 | 1.5 | 3.52 | 1.25 | 0.516 | 2.14 | 0.713 | 4.09 |
| CGAACTAGGTCAATGGACAGTGAAAGGCGACGTA | 3.01 | 1.85 | -0.266 | 1.17 | -0.604 | 4.39 | 6.92 | 6.17 | 3.76 | 5.61 | 7.65 | 7.92 | 4.35 | 2.53 | 0.477 | -0.177 | 1.18 | 0.235 | 3.51 |
| CGAACTAGGTCACCAGGAAAGTGAAGAGGTTGGA | 3.52 | 2.48 | -0.13 | 1.69 | -0.3 | 5.05 | 8.48 | 7.2 | 5.35 | 6.86 | 8.65 | 8.74 | 0.796 | 2.05 | 1.48 | -0.0939 | 2.37 | 0.814 | 4.29 |
| CGAACTAGGCCACCAGGACAGTGAAGAGGTTGGA | -0.158 | -0.638 | -0.662 | -0.868 | -0.94 | 1.98 | 3.12 | 2.28 | 0.382 | 1.23 | 6.89 | 6.5 | -0.0856 | -0.263 | -0.874 | -0.217 | -0.512 | -0.684 | 0.821 |
